The values below come from PubChem BioAssay AID1053124 (Broad Institute, 2014).

Entries with a potency or affinity are not part of this list. Active and inactive are the calls of the source.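 The calls were made as follows: active = cell killing whose fitted half-effect concentration is at most twice the top valid dose tested; inconclusive = flat curve with 30 to 70% killing, or a poor fit; inactive = effect in the rising direction, plus the rest.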

The nature of the assay: viability loss in A549 lung cells – cell-based, ATP luminescence, cherry-pick, set 2, cytotoxicity control, dose response (AID 1053124). The settings on record: ATP luminescence (CellTiter-Glo), 72 h; series mostly up to 26 µM. (In general: Cellular ATP, detected with luciferase, serves as a proxy for viable cell number.)
With `O=C(NNc1cc(N2CCCC2)nc(N2CCCC2)n1)c1ccc([N+](=O)[O-])cc1`, the result was inactive.

Turning to `COC(=O)C1=CN(C)C=C(C(=O)OC)C1c1ccccc1Cl`, the call was inactive.

With `CCCCn1nc(NC(=O)c2cccs2)c2cc3cc(OC)ccc3nc21`, the molecule was called inactive.

For `COc1cc(C(c2c(C(=O)O)[nH]c3ccccc23)c2c(C(=O)O)[nH]c3ccccc23)ccc1OCc1ccccc1`, the molecule was classed as inactive.

Consider `CCOCCCNc1nc2nc3ccc(C)cn3c(=O)c2cc1C(=O)NCC1CCCO1` (configuration not stated), for which the molecule was called inactive.

Consider `O=C(Cn1ccc([N+](=O)[O-])n1)N1CCCCCC1`, for which the molecule was classed as inactive.

Consider `CCNC(=O)c1cc2c(=O)n3cccc(C)c3nc2n(Cc2ccc(C)cc2)c1=N`, for which the call was inactive.

Turning to `CCC(C)n1c(=N)c(C#N)cc2c(=O)n3cc(C)ccc3nc21` (configuration not stated), the result was inactive.

`COc1ccccc1C(=O)c1cc2ccc(O)cc2oc1=O`: the outcome was inactive.

Consider `CCC(Sc1nc(N)c(NC(=O)c2ccc(OC)cc2)c(=O)[nH]1)C(=O)O` (configuration not stated), for which the molecule was classed as inactive.

As to `O=C(CCCN1C(=O)CSc2ncccc21)N1CCN(Cc2ccccc2)CC1`, the outcome was inactive.

Consider `CCN(CC)c1ccc2cc(C(N)=O)c(=O)oc2c1`, for which the call was inactive.

As for `Cc1cc(-n2c(=O)c(C#N)cc3c(=O)n4ccccc4nc32)no1`, the molecule was classed as inactive.

Turning to `COCCn1c(=N)c(S(=O)(=O)c2ccc(F)cc2)cc2c(=O)n3ccccc3nc21`, the molecule was called inactive.

`C=Cc1ccc(Cn2c(C)c(C(=O)NCc3cccc(C)c3)sc2=O)cc1`: the result was inactive.

In the case of `N=c1c(C(=O)NCC2CCCO2)cc2c(=O)n3ccccc3nc2n1Cc1ccc(Cl)cc1` (configuration not stated), the molecule was called inactive.

For `CCOc1ccc(-n2c(SCC(=O)Nc3nccs3)nnc2-c2ccoc2C)cc1`, the outcome was inactive.
